# In the library only some 19% were active in any assay of this set; here they are far more common.
# DT40 TDP1 no CPT: qHTS for Inhibitors of human tyrosyl-DNA phosphodiesterase 1 (TDP1): qHTS in cells in absence of CPT; DT40 Tdp1-/- hTDP1 cells, no CPT, ATP luminescence, 48 h; Potency, µM (top dose mostly 46.2 µM), inactives show at the highest dose activity change, negative = growth inhibition, hits mostly inhibitors; 420,000 compounds, 15% hits; AID 686978, 2013; also: potency is read from the fitted curve at half-maximal effect; nearly all actives have a fitted effect of over 55% in size
#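 A cellular qHTS used chicken DT40 cells lacking endogenous Tdp1 but carrying stably transfected human TDP1. Compounds were applied without camptothecin, and cell growth kinetics were judged by ATP-dependent luminescence after ≥48 hr.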
# DT40 TDP1 CPT: DT40-hTDP1 cell growth loss with CPT; chicken DT40 Tdp1-/-;hTDP1 cells + 20 nM CPT, ATP luminescence, 48 h; Potency, µM (titrated, usually from 46.2 µM), for the others: at the highest dose activity change, negative = growth inhibition, hits mostly inhibitors; 420,000 compounds, 12% hits; AID 686979; also: potency is read from the fitted curve at half-maximal effect; nearly all actives have a fitted effect of over 55% in size
#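 Chicken DT40 Tdp1-/- cells complemented with human TDP1, 400 cells/well, exposed to compounds plus 20 nM camptothecin for at least 48 h at 37 C; viability read as ATP content by CellTiter-Glo luminescence.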
# HT1080-NT tox: kills 2HG-producing HT-1080-NT fibrosarcoma cells; AID 686970; HT-1080-NT fibrosarcoma viability, CellTiter-Glo ATP luminescence, 48 h; Potency, µM (doses to about 46.1 µM), for inactives: at the top dose activity, negative = less viability, actives largely listed as cytotoxic; 360,000 compounds, 1.6% hits;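 also: NT is the 2HG producing partner of a matched IDH1 knockdown line; potency is read from the fitted curve at half-maximal effect; 0% = DMSO-treated cells and -100% = media-only wells without cells; nearly all actives have a fitted effect of over 55% in size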
#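 Read-out is CellTiter-Glo luminescence after 10 minutes at room temperature, following 48 hours' compound treatment of HT-1080-NT cells (750 cells/well, RPMI, 5% FBS, 37 degrees C).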
# HT1080 IDH1KD tx: toxicity to HT-1080 IDH1 knockdown cells (counter line). HT-1080 IDH1 knockdown viability, ATP luminescence, 48 h. Potency, µM (doses to about 46.1 µM), for the others: top-dose activity, negative = toxicity, actives largely listed as cytotoxic. 360,000 compounds, 2% hits;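 also: potency is read from the fitted curve at half-maximal effect; 0% = DMSO wells and -100% = cell-free medium wells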
#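 Assay cells: HT-1080 with IDH1 knockdown, 750 per well, RPMI/5% FBS. Exposure: 48 h at 37 °C following 2 h pre-incubation. Read: CellTiter-Glo luminescence; fitted concentration-response, curve class assigned.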
# IL-1B inflam inh: inflammasome signaling inhibition, IL-1 beta readout; activity change, % at 57.5 µM; THP-1 LPS/ATP IL-1B secretion, AlphaLISA, 16 h; active compounds read low; 360,000 compounds, 4.7% hits; AID 743279; in the data active = activity change below about -50%; inconclusive = mostly about -30% to -49%
#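 THP-1 cells pretreated 1 hr with compounds (up to 57.5 uM final), then stimulated with LPS (250 ng/mL final) plus ATP (1.25 mM final); secreted IL-1B measured by AlphaLISA after 16 hr, decreased signal indicating inhibition.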
# An asterisk follows results filed as active; i = inactive; u = inconclusive; x = no result given; [ ] = dose if it differs, or a comment. Unless noted, calls follow the shape of the dose curve; as a rule, active = well fitted curve in the direction sought with a large enough effect; inconclusive = small, poorly fitted or top-dose-only effect, or another doubt; inactive = no such curve, though single readings can be large; an effect the other way counts as inactive or inconclusive. Unless noted, % is scaled to controls: 0 for no effect and ±100 for the full control effect.
SMILES,DT40 TDP1 no CPT,DT40 TDP1 CPT,HT1080-NT tox,HT1080 IDH1KD tx,IL-1B inflam inh
Cc1cccc(N2CCN(S(=O)(=O)c3cc(C(=O)Nc4ccc(Oc5ccccc5)cc4)ccc3F)CC2)c1C,u,5.2µM*,x,x,x
O=C1C(c2ccccc2)C(c2ccccc2)NC(c2ccccc2)C1c1ccccc1 (configuration not stated),23µM*,u,-19%,-26%,17
CCN(CC)S(=O)(=O)c1cccc(C(=O)NCC(c2ccccc2)N(C)C)c1 (configuration not stated),-6%,5%,2%,2%,-21
CSCCC(NC(=O)c1ccco1)c1nc2ccccc2[nH]1 (configuration not stated),-25%,-8%,-6%,-1%,-11
Cc1ccccc1Nc1c(-c2ccccn2)nc2ccccn12,8.2µM*,9.2µM*,u,u,-23
COc1ccccc1C(=O)OCCNC(=O)Cn1cnc2c1c(=O)n(C)c(=O)n2C,-10%,0%,25%,12%,23
COc1cccc(-n2c(=O)c3sccc3n(Cc3cc(=O)n4cc(Cl)ccc4n3)c2=O)c1,-6%,-7%,x,x,x
CC(C)Sc1nc2c(cnn2-c2ccc(Cl)cc2)c(=O)[nH]1,-16%,-24%,6%,8%,12
CCOC(=O)NNc1ccc2nonc2c1[N+](=O)[O-],2.9µM*,6.5µM*,u,u,-77*
CC(C)Oc1ccc(CNC(=O)Cn2c(-c3cccs3)cc3ccccc32)cc1,-22%,0%,x,x,x
Cc1cc(C)n2nc(SCc3cccc(S(=O)(=O)N(C)C)c3)nc2n1,15µM*,u,3%,1%,31
COCCCNC(=S)N1CCCN(c2nc3cc(C)c(C)cc3cc2C#N)CC1,u,u,-5%,-11%,-74*
CCN1C(=NCc2cccc(Cl)c2)N[C@@H](c2cccc(F)c2)C(C(=O)OC)=C1C,18µM*,u,-22%,-12%,-70*
CC(O)(c1ccccc1)c1nc(-c2cccc(C(F)(F)F)c2)cs1 (configuration not stated),u,u,u,u,-7
CCOC(=O)C1=C(N)Oc2cc(O)ccc2C1c1cccc([N+](=O)[O-])c1 (configuration not stated),16µM*,u,7.3µM*,5.8µM*,-97*
O=S(=O)(c1ccc(F)cc1)N(Cc1nc(-c2ccc(Cl)cc2)no1)C1CCCCC1,26µM*,u,x,x,x
COc1ccc(C(=O)C2CCCN(Cc3c(O)cccc3OC)C2)cc1OC (configuration not stated),7.3µM*,u,-29%,u,-19
COC(=O)C[C@H]1c2cc(F)ccc2S(=O)(=O)N1Cc1ccccc1,-19%,-6%,u,2%,32
CCOC(=O)C1CCCN(C(=O)c2cc3c(Cl)nc4ccccc4c3s2)C1 (configuration not stated),18µM*,u,x,x,x
O=C(O)c1ccc(/C=N/Nc2nc3ccccc3[nH]2)cc1,6%,-2%,2%,-3%,13
CNC(=S)N/N=C1\CC(c2ccccc2)Oc2ccccc21 (configuration not stated),2.6µM*,5.2µM*,-16%,-12%,25
c1ccc2c(c1)CCN(c1nc3ccccc3n3cnnc13)C2,u,23µM*,-19%,-4%,-4
Nc1nc(SCn2nnc3ccccc3c2=O)n[nH]1,2%,-3%,4%,3%,-19
c1ccc2c(c1)CCN(Cc1nnnn1Cc1ccc3c(c1)OCO3)C2,-14%,0%,-3%,5%[9.24 µM],-1
CCc1ccc(NC(=O)CSc2nc3cc(C(=O)OC)ccc3c(=O)n2Cc2ccco2)cc1,10µM*,16µM*,-14%,-5%,-8
SMILES,DT40 TDP1 no CPT,DT40 TDP1 CPT,HT1080-NT tox,HT1080 IDH1KD tx,IL-1B inflam inh
CC(C)(C)C1CCc2onc(C(=O)N3CCOCC3)c2C1 (configuration not stated),-20%,-25%,27%,3%,-9
O=C(CSc1nc(-c2ccc(F)cc2)cc(C(F)(F)F)n1)Nc1ccc2c(c1)OCO2,-29%,-27%,2%,13%,19
Cc1ccc(NC(=O)C2CCCN(c3ncnc4c3nc3n4CCCCC3)C2)c(Br)c1 (configuration not stated),4.1µM*,5.8µM*,x,x,x
COc1ccc(-c2nc(C#N)c(N3CCC(C)CC3)o2)cc1,13µM*,u,13%,28%,-52*
O=C(NCCCN1CCOCC1)c1cc(-c2ccc(Cl)c(Cl)c2)on1,16µM*,u,-6%,2%,-12
CCOC(=O)c1nnn(-c2nonc2-n2cccc2)c1CCl,6.5µM*,4.6µM*,u,u,-117*
COc1ccc(N2CCN(C(=O)c3oc4ccccc4c3NC(=O)Cc3cccc(OC)c3)CC2)cc1,u,u,4%,-4%,-22
CC(C)NC(=O)CSc1c2c(nc3ccccc13)CCCC2,u,-2%,10%,10%,34
N#CCCn1cc(/C=N/NC(N)=S)c(-c2ccc(-c3ccccc3)cc2)n1,4.1µM*,u,u,-29%,0
CCN(CC)c1nc(-c2ccc(C(=O)NN)cc2)nc(-c2ccc(C(=O)NN)cc2)n1,-24%,-10%,-11%,-5%,6
O=C(NCC1CCCO1)c1onc(CSc2ccc(F)c(F)c2)c1C(=O)O (configuration not stated),40%,2%,6%,2%,39
NC1=NC(=O)/C(=C/c2ccc(Br)cc2)S1,-3%,-10%,19%,10%,10
CC1=CC(=C2C(=O)c3ccccc3C2=O)C=C(C)O1,u,10µM*,4%,0%,-4

# High-throughput results deposited in PubChem BioAssay by National Center for Advancing Translational Sciences (NCATS).
